INHIBITION data for 108 molecules are collected here from ChEMBL document CHEMBL4513216, “Probing the Open Global Health Chemical Diversity Library for Multistage-Active Starting Points for Next-Generation Antimalarials” (ACS Infect Dis, 2020).

Structures are written as SMILES. Hit rate of the full screen: of about 69,000 compounds, about 8,600 (12%) showed an effect of 50% or more. The list comes from a sample in which strong results are over-represented; it also holds similar structures and randomly drawn compounds.

The test system of this assay is Plasmodium berghei. Nature of the assay: Screen against P. berghei liver stage (PbLuc), transformed with Luciferase, at 10uM. Type of assay: functional, HepG2. Conditions: tested at 10 uM.
Regarding `O=C(c1csnn1)N1CCc2[nH]nc(COc3cccc(Cl)c3)c2C1`, the INHIBITION is 73%. Turning to `O=C(NCCCN1CCCC1=O)c1ccc(-n2ccc3ccccc32)s1`, the INHIBITION amounted to -45.5%.

Regarding `CN(C)CCn1c(=O)oc2ccc(NC(=O)c3cc(Cl)c[nH]3)cc21`, the INHIBITION is reported as -31.6%. Regarding `CCc1ncc(CN2CCC(CCc3ccccc3)CC2)cn1`, the INHIBITION came out at 37.8%.

Regarding `Cc1cc(C)n(CCCN(C)c2cc(C3CC3)ncn2)n1`, the INHIBITION is reported as 8.7%.

Consider `COCC(=O)NCC1CCC(c2ccnc3ncnn23)CC1` (stereo not drawn), for which the INHIBITION was found to be 15.5%. For the molecule `COc1ccc(C(C)N2CCC(CNC(C)=O)CC2)cc1Cl` (stereo not drawn), the INHIBITION was 70.3%. As for `OCCOCc1n[nH]c2c1CN(Cc1ccco1)C2`, the INHIBITION is recorded as 23.3%. In the case of `Cc1ccc(Oc2ncccc2C(=O)N(C)CCCN(C)C)cc1`, the INHIBITION worked out at 30.3%. For the molecule `Cc1c(-c2cnn(C)c2)nc(N)c(C#N)c1-c1ccc(CO)o1`, the INHIBITION came to 88%. As to `NC(=O)c1cccc(CS(=O)(=O)CC(O)Cn2cccn2)c1` (stereo not drawn), the INHIBITION was determined as 4.41%. With `CCN(Cc1ccncc1)S(C)(=O)=O` the figure was 14.3%; with `CC(C(=O)NC1CC1)N1CCN(Cc2ccn(C)c(=O)c2)CC1` (stereo not drawn), 7.42%; with `CC1=C(C(=O)N2CCCC(Cn3cc(CO)nn3)C2)OCCO1` (stereo not drawn), 13%. On to `COCCN1CC2(CCCN(C(=O)NCCc3cccs3)C2)CCC1=O` (stereo not drawn), for which the INHIBITION is reported as 56.5%. For `CN(Cc1ccc(F)cc1)CC1(O)CCCN(CC(C)(C)C)C1=O` (stereo not drawn) the value was 28.5%; for `CCOCCn1c(=O)[nH]c2cc(C(=O)N(C)Cc3cnn(C)c3)ccc21`, 24.065%; for `Cc1nc(C(=O)N(CC(=O)N(C)C)CC(F)(F)F)c2ccccn12`, 53.3%. Take `c1c[nH]c(CN2CCCC(Cc3ccc(NC4CCCC4)nn3)C2)n1` (stereo not drawn): the INHIBITION worked out at -3.02%.

In the case of `CC(C)n1c(=O)[nH]c2cn(-c3ccccc3)c(=O)n21`, the INHIBITION is 6.32%. Turning to `Cn1cccc1C(=O)N1C[C@H]2CN(CC3CC3)C(=O)[C@H]2C1`, the INHIBITION is 2.26%. With `Cc1nc(CNC(=O)c2cc(COc3ccccc3F)[nH]n2)n[nH]1` the figure was 17%; with `OCC1(O)CCCN(Cc2nnc(-c3ccccc3)o2)CC1` (stereo not drawn), 21.2%; with `Cn1c(C2CC2)nc2c1CCN(CC(=O)Nc1ccncc1)C2`, -31.5%. As to `Cc1nn(CCC(=O)N(C)Cc2c(Cl)cnn2C)cc1Br`, the INHIBITION came out at 18.3%. With `O=C(O)c1cn(CC2CCCN(c3cnc4ccccc4n3)C2)nn1` (stereo not drawn) the figure was 6.24%; with `CS(=O)(=O)NCC1(c2ccccc2Br)CC1`, 46.6%. With `CCc1nc(C)c(CN2CCOC(Cc3ccccc3Cl)C2)[nH]1` (stereo not drawn) the figure was 24.2%; with `COc1cccn(CC(=O)N2CCCC3(CCCO3)CC2)c1=O` (stereo not drawn), -2.61%; with `N#CCCN1CC(O)CN(C(=O)c2cccc(C(F)(F)F)c2)CC1=O` (stereo not drawn), 57%.

As for `Cc1nn(C)c2nc(N(C)CCN(C)C3CCCC3)sc12`, the INHIBITION is given as 39.9%. With `Cn1ccc2ccnc(CC3CN(C(=O)c4cscn4)C3)c21` the figure was 3.91%. With `NC(=O)C1CCN(C(=O)NCc2csc(Br)c2)CC1` the figure was 16.9975%; with `CNc1ncc(CN2CCC(CCc3ccccc3)CC2)cn1`, 67.5%. On to `CC(=O)NC1CCCN(Cc2csc(-c3ncccn3)n2)C1` (stereo not drawn), for which the INHIBITION turned out to be 35.4%. With `NCCn1nc(C2CCN(Cc3ccc(Cl)c(Cl)c3)C2)c2nccnc21` (stereo not drawn), the INHIBITION turned out to be 71.1%.

With `CN1C[C@@H](N)C[C@H]1C(=O)N1CCC(CCCc2ccccc2)CC1`, the INHIBITION worked out at 55.9%. As to `CCCN(C)c1ncc2c(n1)N(C)CCN(CC1CC1)C2=O`, the INHIBITION is 5.56%. For `Cc1cnn(CCNCC(=O)N(C)C(C)c2ccccc2)c1` (stereo not drawn) the value was 19.7%. Regarding `COc1c(C)cnc(CSc2nnc(N)s2)c1C`, the INHIBITION is 28.6%.

For `CCOCC(O)CN1CCN(C(=O)c2ccc3c(c2)COC3)CC1` (stereo not drawn), the INHIBITION is given as 29.7%. With `O=C(CC1Cn2ncnc2NC1=O)Nc1ccccc1` (stereo not drawn) the figure was -46.2%; with `CN(C)c1nccc(C2CN(C(=O)CO)C2)n1`, 1.5%. For `Cn1ncc(CN2CCc3onc(-c4cccc(F)c4)c3C2)c1C1CC1` the value was 41.5%; for `CCc1nc(C)c(CNC(=O)CCCN2CCCCC2)s1`, 9.87%; for `Cc1nn(C)c(N(C)C)c1CNCc1ccc2c(c1)OCO2`, 11.4%.

In the case of `COc1ccccc1N1CCC(CNS(=O)(=O)c2cccs2)C1` (stereo not drawn), the INHIBITION is given as 6.31%. Take `CCOCCC(=O)Nc1cccc(Cl)c1COC`: the INHIBITION stood at 33.7%. For the molecule `c1csc(-c2noc(C3CCCNC3)n2)c1` (stereo not drawn), the INHIBITION is reported as 41.5%. With `Cn1nc(CNC(=O)c2ccc3c(c2)OCO3)c2c1CCOC2` the figure was 40.8%; with `COCCn1cc(CCC(=O)Nc2c(C)nn(C)c2C)c2ccccc21`, 39.4%; with `CNC(=O)C1(c2cnccn2)CCCN1C(=O)c1ccccc1F` (stereo not drawn), 13.5%. As for `CN1CCCCC1c1ncc2c(n1)CCN(Cc1ccccc1Cl)C2` (stereo not drawn), the INHIBITION is 51.7%. As for `CC(=O)N1CCC(c2ccnc(Nc3ccc(C)cn3)n2)C1` (stereo not drawn), the INHIBITION was -55%.

As for `Cc1nc(CN2CCC3(CC2)CC(c2cccnc2)C(=O)N3C)cs1` (stereo not drawn), the INHIBITION was 34.5%.

As for `Cc1cccc(CN2CCC(c3nnc(-c4scnc4C)o3)CC2)c1`, the INHIBITION is listed as 23.4%. For `COCCc1noc(CN2CCCC(Cn3nc(C)nc3C)C2)n1` (stereo not drawn) the value was 40.9%; for `CCOc1ccc2[nH]c(=O)c(CN3CCC(O)CC3)cc2c1`, 20.2%; for `CC(C)C(=O)N1CCC(C)(c2cc[nH]n2)CC1`, -16.9%.

For the molecule `CC(CCNC(=O)NCCNc1cnccn1)c1ccccc1` (stereo not drawn), the INHIBITION was found to be -10.4%. For `Cc1nc2[nH]cnc(NCCN3CCCC3)c-2n1` the value was 29.7%; for `Cc1nc(C2CCCN(C(=O)c3cnc(C)s3)C2)no1` (stereo not drawn), -38%. With `Fc1ccc(-c2nc(CN3CCCC3Cn3cncn3)co2)cc1F` (stereo not drawn), the INHIBITION is on record as 33.7%. With `Cc1ccc(NC(=O)CCc2cnn(C)c2)cc1F` the figure was 22.3%; with `c1ncn(CC2CN(Cc3nc(C4CC4)no3)CCO2)n1` (stereo not drawn), -7.31%; with `Cn1cccc(NC(=O)NCCc2cccc(O)c2)c1=O`, 57.3%.

Regarding `CCc1nn(C)c2[nH]nc(NC(=O)c3cccnc3OC)c12`, the INHIBITION is on record as 43.1%. With `CCn1cc(CN(C)S(=O)(=O)N2CCCC2c2ccco2)cn1` (stereo not drawn) the figure was 32%.

As for `O=C1CCCN1C(CNS(=O)(=O)C1CC1)Cc1cccc(F)c1` (stereo not drawn), the INHIBITION is 58.5%. `COc1c(Br)c(C(=O)NC2CC2)nn1C`: the INHIBITION turned out to be 33.3%. With `CC(C)CC(=O)N1CCC2(CC1)COCCN2Cc1ccc(F)cc1`, the INHIBITION came out at 56.7%. For `O=C(Nc1cc(C(F)(F)F)c[nH]c1=O)C1CCNCC1`, the INHIBITION was determined as 11.9%. With `Cc1occc(=O)c1OCc1noc(C(=O)NCC(C)C)n1` the figure was 26.9%; with `Cc1cc(N2CCC(Cc3ccncc3)C2)ncn1` (stereo not drawn), -2.09%.

Consider `COCC(=O)NCc1cc(=O)n2c(n1)CN(CC1CC1)CCC2`, for which the INHIBITION came to 26.7%. With `CCN1CC(C(=O)NCCCc2nc(C)c(C)s2)CC1=O` (stereo not drawn) the figure was 45.8%; with `CN(CCS(=O)(=O)c1cc(Cl)ccc1Cl)CC(=O)Nc1ccc(F)cc1`, -8.22%. With `Cc1ccc(CC2COCCN(S(C)(=O)=O)C2)nc1` (stereo not drawn) the figure was -24.4%; with `Oc1cccc(CN2CCN(C3CCc4ccccc4C3)CC2)c1` (stereo not drawn), 54.8%; with `COc1ccc(C(C)NCc2nnc(C)s2)cc1F` (stereo not drawn), 39.4%. For `Cn1ncc2c1NC(=O)CC2c1cc(Cl)ccc1F` (stereo not drawn) the value was 8.49%. `CN1C(=O)C(c2cccnc2)CC12CCN(CCO)CC2` (stereo not drawn): the INHIBITION is reported as -7.24%.

Regarding `CCCc1nc(C(C)(C)NC(=O)C2CC(=O)N(CCOC)C2)no1` (stereo not drawn), the INHIBITION is recorded as -3.2%.

In the case of `CC(C)Cn1cc(NCc2cscn2)cn1`, the INHIBITION came out at -24.5%. For `CCC(OC)C(=O)NCC1CCN(c2cnn(C)c(=O)c2)CC1` (stereo not drawn) the value was -0.275%. Turning to `CCN1CCc2[nH]nc(C(=O)N3CCCC3C)c2C1` (stereo not drawn), the INHIBITION stood at -65.2%. With `Cc1nnc2n1CCN(Cc1csc(-c3ccsc3)n1)C2` the figure was 14.4%; with `Cc1nnc(SCC(=O)NCc2ccc3c(c2)CCC(=O)N3)n1C`, 58.2%. With `Cc1ccc(CN2CCOC3(CCN(C(=O)C4CCOC4)CC3)C2)cc1` (stereo not drawn), the INHIBITION is on record as 39.3%.

`CCN(C)S(=O)(=O)NCC1(c2ccccc2Br)CC1`: the INHIBITION was determined as 51%. For the molecule `CCOc1ccc(N2CCCN=C2NC(=O)c2cccc(OC)c2)cc1`, the INHIBITION amounted to 54.9%. Take `COCCn1c(=O)n(Cc2ccc(Cl)s2)c2cc(C(=O)O)ccc21`: the INHIBITION is listed as 32.3%.

As to `O=C(N1CCOCC1)N1CCCC(c2ncncc2-c2ccncc2)C1` (stereo not drawn), the INHIBITION worked out at 5.11%. With `CCOc1ncnc2c1CCN(Cc1csc(C)n1)CC2` the figure was 1.94%; with `Cc1cc(N)nc(SC2CCN(c3ccccc3F)C2=O)n1` (stereo not drawn), 56.5%. Take `c1csc(CN2C[C@H](OCC3CCOCC3)[C@H]3COC[C@H]32)n1`: the INHIBITION was 26.5%. With `Cc1cc(NC(=O)C2CN(Cc3ccccc3)CCO2)ccn1` (stereo not drawn) the figure was 96.2%. `COC(=O)CNC(=O)c1nc(Br)sc1C(C)C`: the INHIBITION came out at 45.3%. With `O=C(c1cccnc1)N1CCCC1c1nc(O)cc(-c2ccccn2)n1` (stereo not drawn) the figure was 36.7%; with `N[C@@H]1c2ccccc2C2(CCN(C(=O)c3ccc(=O)[nH]c3)CC2)[C@H]1O`, 4.795%.

Consider `COc1cc2cc(C)c(SCCN3CCCCC3)nc2cc1OC`, for which the INHIBITION came out at 51.7%. With `CNC(=O)c1cc(NC(=O)Nc2cnn(CC(C)C)c2)ccc1F` the figure was 1.56%; with `Cc1nn(C)c(Cl)c1C1CCCN1C(=O)c1csnn1` (stereo not drawn), 10%. With `COc1cccc(COCC(O)CN2CC(n3cccn3)C2)c1` (stereo not drawn) the figure was 52%; with `O=C(NCC1(O)CCC1)NC(c1cc(F)ccc1F)C1CC1` (stereo not drawn), 31.2%. Regarding `CC(C)[C@]1(O)CN(C(=O)COCC(N)=O)C[C@H]1C`, the INHIBITION is listed as 10.6%. As for `Cc1nccn1-c1cncc(C2CCCN2Cc2ccccc2)n1` (stereo not drawn), the INHIBITION amounted to 36.7%. For `CC(C(=O)Nc1cccc(N2CCCCC2)c1)n1cncn1` (stereo not drawn) the value was 70.7%.
